# Measurements as given in the supplement of paper PMC10338343.
# ± gives the standard deviation.
# Legend:
# [1] = tested on: MILI (PIWIL2) piRISC loaded with L1MC piRNA (26 nt); test: pre-steady-state target cleavage rate (min^-1); guide: L1MC piRNA 5'p-UAACUAAAUACUAUGCAAGCUGUAGG; higher = faster piRNA-guided slicing of the target
# Procedure, shortened: (§1)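 In Cleave-'n-Seq, a transcribed, DNA-blocked target RNA library (0.1 nM) was combined with 1 nM active affinity-purified piRISC bearing one synthetic guide, with or without 500 nM GTSF1 partner protein. Reactions ran in HEPES–potassium acetate buffer at 33 °C for 0–8 or 0–960 min. Uncleaved targets were sequenced and normalised to depth and to weakly complementary targets, three trials were pooled, and k3 was capped at 0.0001 min^-1. The pre-steady-state cleavage rate was obtained by fitting a burst-and-steady-state model.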
# [2] = tested on: EfPiwi piRISC loaded with L1MC piRNA (26 nt); test: pre-steady-state target cleavage rate (min^-1); auxiliary factor: 500 nM Ephydatia muelleri Gtsf1; guide: L1MC piRNA 5'p-UAACUAAAUACUAUGCAAGCUGUAGG; MIWI and MILI are mouse PIWI proteins and EfPiwi is from a freshwater sponge; tags in brackets are library labels; higher = faster piRNA-guided slicing of the target
# Procedure, shortened: as §1
# [3] = auxiliary factor: 500 nM mouse GTSF1
# [4] = auxiliary factor: none (no GTSF1)
Sequence,"pre-steady-state target cleavage rate [1, 3]","pre-steady-state target cleavage rate [1, 4]",pre-steady-state target cleavage rate [2]
UCCUGGUUCAGCUUGCAUUGUAUUUAGUUA,0.191 ± 0.023,0.0105 ± 0.0029,0.0223 ± 0.007
UCCUGGAUGUGCGUUGCAUAGUAUUUAGUUA,0.145 ± 0.016,0.00925 ± 0.0032,0.00539 ± 0.0024
UCCUGCUACAGCAUGCAUUGUAUUUAGUUA,0.213 ± 0.02,0.00734 ± 0.0026,0.0119 ± 0.0032
UCCUCCUAGAGGUUGCAUAGUAUUUAGUUA,0.205 ± 0.011,0.00716 ± 0.0022,0.0153 ± 0.0029
UCCUGCUACAGGUUGCAUAGUAAUUAGUUA,0.216 ± 0.032,0.00697 ± 0.0026,0.00595 ± 0.0019
UCCUGCUUCAGCUUGCUUAGUAUUUAGUUA,0.287 ± 0.011,0.00807 ± 0.0021,0.0238 ± 0.0068
UCCUCCUACAGGUUGCAUAGUAUUAAGUUA,0.212 ± 0.027,0.00545 ± 0.0022,0.00576 ± 0.0023
UCCUGCUACAGCUUGCAUAGUAGUUUAGUUA,0.239 ± 0.032,0.0034 ± 0.0024,0.00695 ± 0.0028
UCCUCCUACAGCUAGCAUACUAUUUAGUUA,0.0706 ± 0.011,0.0031 ± 0.0022,0.00634 ± 0.002
UCCUGGAACAGCUUGCAUAGUAAAUAGUUA,0.153 ± 0.021,0.0034 ± 0.0027,0.00589 ± 0.0023
UCCUGGAUGAGCUAGCAUAGUAUUUAGUUA,0.2 ± 0.018,0.00679 ± 0.0019,0.00597 ± 0.002
UCCUGGUACAGCAUGCAUAGUAUUUAGUUA,0.268 ± 0.02,0.0158 ± 0.004,0.0111 ± 0.0041
UCCUCCUACAGCUUUCAUAGUAUUUAGUUA,0.213 ± 0.017,0.00664 ± 0.002,0.00691 ± 0.0022
UCCUCCUACAGCUUGCAUAGUAUAAUGUUA,0.158 ± 0.026,0.00294 ± 0.0027,0.00388 ± 0.0022
UCCUCCUACAGCUUGCAUAGUAUUUAGAUA,0.205 ± 0.035,0.00357 ± 0.003,0.00505 ± 0.0025
UCCUGCUACAGCUUGCAUAGUACUUUAGUUA,0.194 ± 0.025,0.00825 ± 0.0022,0.00465 ± 0.0015
UCCUGGUACAGCUUGUAUAGUAUUUAGUUA,0.242 ± 0.017,0.0121 ± 0.0031,0.0177 ± 0.0048
UCCUGGUAGAGCUUGCAUAGUAUUUUGUUA,0.143 ± 0.03,0.00365 ± 0.003,0.00292 ± 0.0029
UCCUGGUACAGCUUGCAUUGUAUUUAGUUA,0.171 ± 0.017,0.0101 ± 0.0041,0.00513 ± 0.002
UCCUGGAUCAGCUUGCAAAGUAUUUAGUAA,0.12 ± 0.0069,0.00426 ± 0.0026,0.00607 ± 0.0027
UCCUGGAUCAGCUUGCAGAGUAUUUAGUUA,0.111 ± 0.015,0.00641 ± 0.002,0.00715 ± 0.0022
UCCUGGAUGAGCUAUGCAUAGUAUUUAGUUA,0.202 ± 0.013,0.0126 ± 0.0025,0.0256 ± 0.0076
UCCUGGUACAGCUUAGCAUAGUAUUUAGUUA,0.296 ± 0.018,0.0164 ± 0.0045,0.0188 ± 0.0058
UCCUGGUACGAGCUUGCAUAGUAUUUAGUUA,0.247 ± 0.045,0.0102 ± 0.0039,0.00873 ± 0.0027

Sequence,"pre-steady-state target cleavage rate [1, 3]","pre-steady-state target cleavage rate [1, 4]",pre-steady-state target cleavage rate [2]
UCCUGGUUCUGCUUGCAUAGUAUUUAGUUA,0.186 ± 0.024,0.00814 ± 0.0033,0.0355 ± 0.011
UCCUGGAUGAGACUUGCAUAGUAUUUAGUUA,0.186 ± 0.021,0.00953 ± 0.0028,0.00434 ± 0.003
UCCUGGUACAGCUUGCAUAGUAUUUAGAUA,0.149 ± 0.033,0.00493 ± 0.0028,0.00705 ± 0.0034
UCCUGGAUGUGCUUGUAUAGUAUUUAGUUA,0.142 ± 0.017,0.0136 ± 0.004,0.0218 ± 0.0071
UCCUGGAACUGCUUGCAAAGUAUUUAGUUA,0.117 ± 0.01,0.00518 ± 0.0021,0.0228 ± 0.008
UCCUGCUACAGCUUGCAUAGUAUUAGUUA,0.222 ± 0.026,0.0027 ± 0.0027,0.00404 ± 0.0022
UCCUCCUCCAGCUUGCAUAGUAUUUAGUUA,0.265 ± 0.019,0.00605 ± 0.0026,0.194 ± 0.056
UCCUCCUACAGCUUGCAUAGUAGUUUAGUUA,0.23 ± 0.022,0.007 ± 0.0022,0.0131 ± 0.0052
UCCUCCUAUCAGCUUGCAUAGUAUUUAGUUA,0.322 ± 0.015,0.00786 ± 0.0023,0.0677 ± 0.018
UCCUGCUACAGGUUGCAUAGUAUUUUGUUA,0.165 ± 0.028,0.00477 ± 0.0031,0.0057 ± 0.0026
UCCUGGAAGAGCUUGCAUAGUAUAUAGUUA,0.173 ± 0.019,0.00457 ± 0.0025,0.0114 ± 0.0044
UCCUGGAUCUCCUUGCAUAGUAUUUAGUAA,0.203 ± 0.024,0.00367 ± 0.0019,0.00383 ± 0.0026
UCCUGGAUCAGCUUGAAUAGUAUUUAGUUA,0.247 ± 0.017,0.00991 ± 0.0026,0.0605 ± 0.015
UCCUGGUUCAGCUUGCAUAGUAAUUAGUUA,0.235 ± 0.024,0.00723 ± 0.0031,0.0107 ± 0.0037
UCCUGGUACAGCUGUGCAUAGUAUUUAGUUA,0.238 ± 0.019,0.0118 ± 0.0046,0.00903 ± 0.0034
UCCUGGAUCAGUUUGCAUAGUAUUUAGUUA,0.24 ± 0.02,0.0104 ± 0.0027,0.128 ± 0.021
UCCUGGUACAGCUAUGCAUAGUAUUUAGUUA,0.259 ± 0.016,0.0112 ± 0.0038,0.0292 ± 0.0094
UCCUGCUAGAGCUUGCAUAGUAUUAAGUUA,0.256 ± 0.033,0.00303 ± 0.0024,0.00624 ± 0.0022
UCCUGGUACAGGUUGCAUUGUAUUUAGUUA,0.175 ± 0.023,0.0117 ± 0.0031,0.0047 ± 0.0018
UCCUGCUACAGCAUGCAUAGUAAUUAGUUA,0.225 ± 0.022,0.00692 ± 0.0027,0.007 ± 0.0024
UCCUGGAUGAAGCUUGCAUAGUAUUUAGUUA,0.224 ± 0.02,0.0106 ± 0.0031,0.0366 ± 0.0082
UCCUGGAUCAGCUUGCAUAGUAUUUACAAA,0.105 ± 0.021,0.00255 ± 0.0024,0.00404 ± 0.002
UCCUCCUUCAGCAUGCAUAGUAUUUAGUUA,0.265 ± 0.017,0.00701 ± 0.0018,0.0621 ± 0.018
